Experimental data taken from PubChem BioAssay (NCATS).
Results filed as inconclusive are left out. Values without a mark were called inactive. Calls of active or inactive are those of the source. Calls follow the shape of the dose curve; as a rule, active = well fitted cell-killing curve with a large enough effect; inconclusive = small, poorly fitted or top-dose-only effect; inactive = no such curve, though single readings can be large or run the other way.

Experiment: qHTS of pediatric cancer cell lines to identify multiple opportunities for drug repurposing: Primary screen for SK-N-MC cells (AID 1347093);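 as to activity change, negative = cytotoxic: plate controls were DMSO neutral control for no effect and bortezomib for full effect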
Settings: SK-N-MC viability, CellTiter-Glo luminescence, 48 h; series mostly up to 46 µM; activity change, negative = cytotoxic: at the top concentration
In short: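 Metabolically active cells were quantified by ATP-dependent luminescence (CellTiter-Glo, 15 min at room temperature) following 48 h treatment. Cells had been plated at 500-1,000 per well and settled for 5 h beforehand.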
Potency is read from the fitted curve at half-maximal effect.

With CCOC(=O)[C@H](CCc1ccccc1)N[C@@H](C)C(=O)N1[C@@H](C(=O)O)C[C@H]2CCC[C@@H]21 as the compound, how does the Potency read?
The Potency was 1870 nM (active).

With COC1=C2C[C@@H](C)C[C@H](OC)[C@@H](O)[C@@H](C)C=C(C)[C@H](OC(N)=O)[C@@H](OC)C=CC=C(C)C(=O)NC(=CC1=O)C2=O as the compound, how does the Potency read?
Its Potency is 1050 nM (active).

Which Potency does the source give for CCCCCN=C(N)NN=Cc1c[nH]c2ccc(OC)cc12 here?
Its Potency is 3720 nM (active).

With COc1cc(N2CCC(C(N)=O)CC2)ccc1Nc1nc(N)c(Cl)c(Nc2ccccc2S(=O)(=O)C(C)C)n1 as the compound, how does the Potency read?
The Potency was 132 nM (active).

Which Potency does the source give for NC(=O)Nc1cc(-c2ccc(CN3CCOCC3)cc2)sc1C(N)=O here?
Its Potency is 105 nM (active).

For CN(CC(=O)N(Cc1ccc(C2CCCCC2)cc1)c1ccc(C(=O)O)c(O)c1)S(=O)(=O)c1c(F)c(F)c(F)c(F)c1F, which Potency is on record?
The Potency was 1480 nM (active).

With FC(F)(F)c1ccc(Nc2nc3ccc(Oc4ccnc(-c5ncc(C(F)(F)F)[nH]5)c4)cc3[nH]2)cc1 as the compound, how does the Potency read?
Its Potency is 4180 nM (active).

Which Potency does the source give for CC(C)NC[C@@H](C(=O)N1CCN(c2ncnc3c2[C@H](C)C[C@H]3O)CC1)c1ccc(Cl)cc1 here?
The Potency was 132 nM (active).

With CN1CCc2c(c3ccccc3n2Cc2ccc(C(=O)NO)cc2)C1 as the compound, how does the Potency read?
Its Potency is 2960 nM (active).

With CN(C)CC(=O)N1CCC(c2ccc(NC(=O)c3ncc(C#N)[nH]3)c(C3=CCCCC3)c2)CC1 as the compound, how does the Potency read?
The Potency was 1660 nM (active).

With Oc1ccc([C@@H]2Oc3ccc(O)cc3[C@@H]3CCC[C@@H]32)cc1 as the compound, how does the Potency read?
Its Potency is 4180 nM (active).

For CC(=O)ON=C1C(c2c(O)[nH]c3cc(Br)ccc23)=Nc2ccccc21, which Potency is on record?
The Potency was 11.8 nM (active).

Which Potency does the source give for COc1cc2c(cc1OC)[C@@H]1C(=O)c3ccc4c(c3O[C@@H]1CO2)C=CC(C)(C)O4 here?
Its Potency is 148 nM (active).

For CCCNC(=O)[C@H]1O[C@H]1C(=O)N[C@H](C(=O)N1CCC[C@@H]1C(=O)OC)C(C)CC (stereo partly specified), which Potency is on record?
The Potency was 2640 nM (active).

Which Potency does the source give for NC(=O)N1CCC(CC(=O)N2CCC([C@H]3c4ncc(Br)cc4CCc4cc(Cl)cc(Br)c43)CC2)CC1 here?
The Potency was 14800 nM (active).

Which Potency does the source give for CS(=O)(=O)N1CCc2c(-c3cnc(N)nc3)nc(N3CCOCC3)nc21 here?
Its Potency is 37.2 nM (active).

With N#Cc1ccc(COC[C@H]2O[C@@H](n3c(NCc4ccc(Cl)c(Cl)c4)nc4c(N)ncnc43)[C@@H](O)[C@@H]2O)cc1 as the compound, how does the Potency read?
The Potency was 20900 nM (active).

For CCOC(=O)[C@@H](N)Cc1ccc(-c2cc(O[C@H](c3ccc(Cl)cc3-n3ccc(C)n3)C(F)(F)F)nc(N)n2)cc1, which Potency is on record?
The Potency was 16600 nM (active).

With C#C[C@]1(O)CC[C@@H]2[C@@H]3CCc4cc(O)ccc4[C@H]3CC[C@@]21C as the compound, how does the Potency read?
The Potency was 11800 nM (active).

With O=C(O)C=Cc1ccc(Cn2ccnc2)cc1 as the compound, how does the “activity change, negative = cytotoxic” value read?
Its value is -19.4%.

Which Potency does the source give for C=CC[C@@H]1C=C(C)C[C@H](C)C[C@H](OC)[C@H]2O[C@@](O)(C(=O)C(=O)N3CCCC[C@H]3C(=O)O[C@H](C(C)=C[C@@H]3CC[C@H](O)[C@H](OC)C3)[C@@H](C)[C@@H](O)CC1=O)[C@@H](C)C[C@@H]2OC here?
The Potency was 8330 nM (active).

With COc1cccc2c1C(=O)c1c(O)c3c(c(O)c1C2=O)C[C@@](O)(C(C)=O)C[C@H]3O[C@H]1C[C@H](N)[C@H](O)[C@H](C)O1 as the compound, how does the Potency read?
Its Potency is 46.9 nM (active).

With O=C(C=Cc1ccc(CN(CCO)CCc2c[nH]c3ccccc23)cc1)NO as the compound, how does the Potency read?
The Potency was 105 nM (active).

With O=C(Nc1nnc(-c2ccco2)o1)c1cc(-c2ccccc2)nc2ccccc12 as the compound, how does the Potency read?
The Potency was 11800 nM (active).

Which Potency does the source give for C=CCNC1=C2C[C@@H](C)C[C@H](OC)[C@@H](O)[C@@H](C)C=C(C)[C@H](OC(N)=O)[C@@H](OC)C=CC=C(C)C(=O)NC(=CC1=O)C2=O here?
The Potency was 1660 nM (active).

Which Potency does the source give for c1cc(N[C@@H]2CCNC2)nc(-c2cnc3ccc(-c4cn[nH]c4)cn23)c1 here?
The Potency was 4690 nM (active).

With COc1ccc(S(=O)(=O)Nc2cccnc2Nc2ccc(O)cc2)cc1 as the compound, how does the Potency read?
Its Potency is 296 nM (active).

Which Potency does the source give for C[C@H](NC(=O)C(C#N)=Cc1cccc(Br)n1)c1ccccc1 here?
The Potency was 11800 nM (active).

With COc1cc(C(=O)NC2CCN(C)CC2)ccc1Nc1ncc2c(n1)N(C1CCCC1)CCC(=O)N2C(C)C as the compound, how does the Potency read?
Its Potency is 1180 nM (active).

For C=CC(=O)Nc1cc(NC(=O)c2ccc(C)c(NC(=O)c3ccno3)c2)cc(C(F)(F)F)c1, which Potency is on record?
The Potency was 10500 nM (active).

For CC(C=CC1=C(C)CCCC1(C)C)=CC=CC(C)=CC(=O)Nc1ccc(O)cc1, which Potency is on record?
The Potency was 3820 nM (active).
